Experimental data: PubChem BioAssay
Unmarked numbers belong to inactive results. A call without a number means that no potency is given here. For some assays here: Potency and affinity values are given separately. The source made the active and inactive calls. Unless noted, no rule for the calls is given here.

Columns and labels:
[1] = antimalarial activity against Dd2 strain (AID 2302;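 active = growth inhibition above 50% at the single 2 µM test dose, taken to imply half-maximal potency below 2 µM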); details: P. falciparum Dd2 in RBCs, LDH growth readout, 72 h; at 2 µM; active compounds read high
[2] = human hepatoma cell viability loss – ATP luminescence, cytotoxicity control for P. falciparum antimalarial project, primary screen (AID 2303;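 active = inhibition above 50%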); details: HepG2 viability, 24-48 h, at 10 µM, active compounds read high
[3] = target: L-lactate dehydrogenase (Plasmodium falciparum (isolate CDC / Honduras)) (UniProt Q27743); experiment: PfLDH activity inhibition – cell lysate, 3D7 strain, counter-screen for P. falciparum growth inhibition project (AID 2304); details: P. falciparum 3D7 crude extract, LDH APAD/NBT absorbance; at 2 µM; active compounds read high
L-lactate dehydrogenase (Plasmodium falciparum (isolate CDC / Honduras)), sequence (Q27743 whole entry, looked up): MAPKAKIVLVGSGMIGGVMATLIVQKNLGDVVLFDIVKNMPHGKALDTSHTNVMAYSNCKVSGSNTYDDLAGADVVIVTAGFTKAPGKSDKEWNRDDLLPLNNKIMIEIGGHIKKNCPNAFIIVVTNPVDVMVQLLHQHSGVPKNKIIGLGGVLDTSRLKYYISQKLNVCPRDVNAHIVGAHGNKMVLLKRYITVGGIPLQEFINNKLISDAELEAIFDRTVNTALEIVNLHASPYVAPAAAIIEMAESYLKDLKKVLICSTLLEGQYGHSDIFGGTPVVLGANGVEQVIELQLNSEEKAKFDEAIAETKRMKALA

[4] = inhibition of 3D7 malaria parasite growth – strain 3D7 (AID 2306); details: P. falciparum 3D7 erythrocytic growth, LDH absorbance, 72 h; at 2 µM; active compounds read high
[5] = target: Calcium-dependent protein kinase 1 (Plasmodium falciparum (isolate 3D7)) (UniProt P62344); experiment: PfCDPK1 kinase inhibitors, biochemical, TCAMS library (AID 1159585; cut-off not given, nearly all actives have IC50 up to about 0.98 µM;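 also: inhibitors leave more ATP so luminescence rises with inhibition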); details: recombinant PfCDPK1, Kinase-Glo ATP depletion luminescence
Calcium-dependent protein kinase 1 (Plasmodium falciparum (isolate 3D7)), sequence (P62344 whole entry, looked up): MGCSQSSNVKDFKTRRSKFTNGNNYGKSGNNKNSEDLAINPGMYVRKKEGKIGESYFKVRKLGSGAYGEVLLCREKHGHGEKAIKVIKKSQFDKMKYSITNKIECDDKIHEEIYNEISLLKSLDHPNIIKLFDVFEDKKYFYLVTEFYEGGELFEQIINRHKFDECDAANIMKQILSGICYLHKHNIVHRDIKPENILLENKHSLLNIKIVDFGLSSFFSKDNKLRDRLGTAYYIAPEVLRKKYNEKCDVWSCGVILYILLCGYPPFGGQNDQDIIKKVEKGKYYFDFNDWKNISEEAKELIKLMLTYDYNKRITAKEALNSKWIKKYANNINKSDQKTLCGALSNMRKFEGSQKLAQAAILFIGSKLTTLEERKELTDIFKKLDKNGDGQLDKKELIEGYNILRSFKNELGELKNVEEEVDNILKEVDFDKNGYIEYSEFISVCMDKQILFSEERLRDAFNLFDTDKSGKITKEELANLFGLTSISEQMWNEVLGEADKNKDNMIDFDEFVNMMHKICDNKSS

[6] = target: Plasmodium falciparum protein kinase 6 (PK6, PF3D7_1337100) (UniProt Q8IDW1); experiment: PfPK6 kinase inhibitors, biochemical, TCAMS library (AID 1159586); details: recombinant PfPK6, Kinase-Glo ATP depletion luminescence
Plasmodium falciparum protein kinase 6 (PK6, PF3D7_1337100), sequence (Q8IDW1 1-305): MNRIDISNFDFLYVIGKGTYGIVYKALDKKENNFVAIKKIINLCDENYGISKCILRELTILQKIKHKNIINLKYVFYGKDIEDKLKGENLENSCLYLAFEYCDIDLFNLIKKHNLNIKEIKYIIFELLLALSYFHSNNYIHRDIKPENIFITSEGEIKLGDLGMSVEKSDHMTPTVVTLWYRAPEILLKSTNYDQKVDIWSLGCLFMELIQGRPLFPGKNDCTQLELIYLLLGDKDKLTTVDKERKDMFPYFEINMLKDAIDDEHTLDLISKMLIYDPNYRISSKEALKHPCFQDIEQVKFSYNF

[7] = target: Protein kinase 7 (PK7), Plasmodium falciparum 3D7 (PF3D7_0213400) (UniProt Q7YTF7); experiment: inhibition of Plasmodium PK7 catalytic activity – biochemical, TCAMS antimalarial set, Kinase-Glo luminescence (AID 1159587); details: recombinant PfPK7, Kinase-Glo ATP depletion luminescence
Protein kinase 7 (PK7), Plasmodium falciparum 3D7 (PF3D7_0213400), sequence (Q7YTF7 1-343): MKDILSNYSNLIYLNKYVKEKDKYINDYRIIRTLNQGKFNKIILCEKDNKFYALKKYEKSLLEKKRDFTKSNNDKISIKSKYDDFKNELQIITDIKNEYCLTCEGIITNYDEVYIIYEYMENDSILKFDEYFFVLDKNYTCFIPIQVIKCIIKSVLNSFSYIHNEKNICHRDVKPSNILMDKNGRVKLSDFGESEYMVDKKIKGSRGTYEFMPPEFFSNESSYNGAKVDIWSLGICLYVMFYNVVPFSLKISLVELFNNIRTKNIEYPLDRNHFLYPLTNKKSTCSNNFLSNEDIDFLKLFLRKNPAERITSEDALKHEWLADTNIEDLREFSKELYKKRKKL

[8] = target: Calcium-dependent protein kinase 4 (Plasmodium falciparum (isolate 3D7)) (UniProt Q8IBS5); experiment: PfCDPK4 kinase inhibitors, biochemical, TCAMS library (AID 1159588; cut-off not given, nearly all actives have IC50 up to about 0.91 µM); details: recombinant PfCDPK4, Kinase-Glo ATP depletion luminescence
Calcium-dependent protein kinase 4 (Plasmodium falciparum (isolate 3D7)), sequence (Q8IBS5 whole entry, looked up): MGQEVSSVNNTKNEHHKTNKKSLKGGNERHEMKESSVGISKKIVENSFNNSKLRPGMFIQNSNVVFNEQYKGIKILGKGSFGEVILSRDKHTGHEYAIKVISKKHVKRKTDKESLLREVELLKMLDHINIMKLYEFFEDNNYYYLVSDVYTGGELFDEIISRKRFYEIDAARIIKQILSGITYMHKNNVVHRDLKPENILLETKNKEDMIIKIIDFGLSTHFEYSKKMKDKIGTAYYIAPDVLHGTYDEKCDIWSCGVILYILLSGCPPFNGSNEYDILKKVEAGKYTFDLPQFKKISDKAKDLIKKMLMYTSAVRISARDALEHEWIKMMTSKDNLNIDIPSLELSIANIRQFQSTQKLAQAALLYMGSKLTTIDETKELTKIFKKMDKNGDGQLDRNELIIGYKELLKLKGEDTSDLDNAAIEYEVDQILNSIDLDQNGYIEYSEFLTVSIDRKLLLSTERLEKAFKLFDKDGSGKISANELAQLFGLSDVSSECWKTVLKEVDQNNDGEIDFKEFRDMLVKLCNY

SMILES	growth inhibition [1]	inhibition [2]	inhibition [3] [%]	growth inhibition [4]	outcome [5]	outcome [6]	outcome [7]	outcome [8]
O=C(Cn1c(CCc2cccc(F)c2F)nc(=O)c2cccnc21)N(Cc1ccc(-c2ccc(C(F)(F)F)cc2)cc1)C1CCN(C2CCSCC2)CC1	63% (active)	49%	3	101% (active)	inactive	inactive	inactive	inactive
O=C(Cc1ccccc1)NC1(c2ccccc2)CCN(CCc2c[nH]c3ccc(F)cc23)CC1	62% (active)	29%	2	87% (active)	inactive	inactive	inactive	inactive
O=C(Cc1cccc(Cl)c1)N1CCc2cc3nccc(N4CCN5CCC[C@H]5C4)c3cc21	4%	14%	4	96% (active)	inactive	inactive	inactive	inactive
O=C(Nc1ccc(C(F)(F)F)cc1)c1ccc(S(=O)(=O)NC2CCN(CC3CCCCC3)CC2)cc1	20%	30%	1	101% (active)	inactive	inactive	inactive	inactive
O=S(=O)(NC1CCN(c2ccnc3ccccc23)C1)c1ccc(OC(F)(F)F)cc1 (stereo not given)	-1%	34%	5	88% (active)	inactive	inactive	inactive	inactive
O=S(=O)(c1ccc2cc[nH]c2c1)N1CCC[C@@H]1CCN1CCC(c2c[nH]c3cnccc23)CC1	0%	13%	0	95% (active)	inactive	inactive	inactive	inactive
CCN(CC)CCOc1ccc(C(O)(C#CC(O)(c2ccc(Br)cc2)c2ccc(OCCN(CC)CC)cc2)c2ccc(Br)cc2)cc1 (stereo not given)	99% (active)	99% (active)	7	99% (active)	inactive	inactive	inactive	inactive
COc1ccc(-c2nc(NC(=O)CS(=O)(=O)c3ccc(OC)cc3)sc2C)cc1	89% (active)	6%	-2	95% (active)	inactive	inactive	inactive	inactive
CS(=O)(=O)CCNCc1nc(-c2ccc3c(Nc4ccc(Oc5ccccn5)cc4)ccnc3c2)cs1	89% (active)	9%	-1	100% (active)	inactive	inactive	inactive	inactive
CCOc1ccc(Br)cc1/C=C/C(=O)Nc1ccc2c(c1)CN(C)CCC2	37%	18%	1	97% (active)	inactive	inactive	inactive	inactive
C[C@H](Cc1ccc(OCCCCCCOc2ccc(C[C@@H](C)NC(=O)[C@H](O)c3cccc(Cl)c3)cc2)cc1)NC[C@H](O)c1cccc(Cl)c1	99% (active)	39%	-3	99% (active)	inactive	inactive	inactive	inactive
CC(=NN=C(N)N)C(=O)Nc1ccc(Cl)c(Cl)c1	97% (active)	-3%	0	101% (active)	inactive	inactive	inactive	inactive
COc1ccc([C@@]23Oc4cc(OC)cc(OC)c4[C@]2(O)C2(CC3c3ccccc3)SCCCS2)cc1 (stereo not given in full)	97% (active)	39%	-10	96% (active)	inactive	inactive	inactive	inactive
NS(=O)(=O)c1cccc(-c2ccc3ncc(N4CCOCC4)nc3c2)c1	74% (active)	17%	-4	96% (active)	inactive	inactive	inactive	inactive
O=C(/C=C/c1ccc(F)cc1)NC1CCC(CCN2CCc3ccccc3CC2)CC1 (stereo not given)	36%	27%	4	91% (active)	inactive	inactive	inactive	inactive
CN(C)c1ccc(-c2ccc(C(=O)NC3CCN(Cc4ccccc4F)CC3)s2)cc1	19%	30%	-4	88% (active)	inactive	inactive	inactive	inactive
Cc1ccc(CON2C(N)=NC(N)=NC2(C)C)c(Cl)c1 (tested in a mixture with another compound)	96% (active)	67% (active)	0	91% (active)	inactive	inactive	inactive	inactive
Cc1sc(NC(=O)Cc2cccc(C(F)(F)F)c2)nc1-c1cccc(Cl)c1	95% (active)	15%	-3	101% (active)	inactive	inactive	inactive	inactive
COc1ccc(CNCCCCCNCc2ccc(Cl)c(Cl)c2)cc1Cl	43%	42%	0	98% (active)	inactive	inactive	inactive	inactive
NC(=O)c1ccc(C(=O)Nc2cccc(-c3cccc(-c4nc5ccc(C(F)(F)F)cc5[nH]4)c3)c2)cc1	36%	63% (active)	-5	100% (active)	inactive	inactive	inactive	inactive

SMILES	growth inhibition [1]	inhibition [2]	inhibition [3] [%]	growth inhibition [4]	outcome [5]	outcome [6]	outcome [7]	outcome [8]
CCCc1cc(Cc2cnc(N)nc2N)ccc1OCCCCCC(=O)OCC	1%	-11%	0	97% (active)	inactive	inactive	inactive	inactive
CCC(CC)N1C(=O)C(c2ccccc2)(c2ccccc2)N=C1N	61% (active)	14%	-7	96% (active)	inactive	inactive	inactive	inactive
O=C(Nc1ccccc1)N(Cc1ccc(-c2ccc(CNCc3ccc4c(c3)OCO4)cc2)cc1)C1CCN(Cc2ccccc2)CC1	41%	21%	-1	98% (active)	inactive	inactive	inactive	inactive
Cc1cccc2[nH]c(-c3cccc(-c4ccc(NC(=O)C(=O)c5cccn5C)cc4)c3)nc12	46%	45%	-1	101% (active)	inactive	inactive	inactive	inactive
COc1ccc(CNCc2ccccc2)cc1-c1ccc(S(=O)(=O)NCCN2CCCC2)c(C)c1	50% (active)	33%	3	99% (active)	inactive	inactive	inactive	inactive
c1ccc(CN2CCC(NCc3cccc(-c4cncc5ccccc45)c3)CC2)cc1	11%	29%	3	92% (active)	inactive	inactive	inactive	inactive
CCOC(=O)c1ccc(NC(=O)Nc2ccc(-c3ccc(-c4nc5c(C)cccc5[nH]4)s3)cc2)cc1	100% (active)	60% (active)	-4	101% (active)	inactive	inactive	inactive	inactive
COc1ccc(C(=O)CCC(=O)N(CCC2CCCN2C)Cc2ccc(-c3ccc(CNCCc4ccc(S(C)(=O)=O)cc4)cn3)cc2)cc1F (stereo not given)	45%	13%	-2	93% (active)	inactive	inactive	inactive	inactive
CCOc1ccc(C(=O)Nc2nonc2-c2ccc(OC)c(OC)c2)cc1	42%	7%	5	95% (active)	inactive	inactive	inactive	inactive
Cc1cc(N[C@@H](Cc2ccccc2)C(=O)NCCOc2ccccc2)nc(NCCc2cccs2)n1	32%	8%	0	95% (active)	inactive	inactive	inactive	inactive
Cc1cc(O)c2c(c1)OC(C)(C)C=C2C1=CCN(Cc2ccccc2)CC1	1%	-2%	-3	96% (active)	inactive	inactive	inactive	inactive
COc1ccc2nccc(N3CCN(CCNCc4ccc5c(n4)NC(=O)CS5)CC3)c2c1	23%	18%	-2	97% (active)	inactive	inactive	inactive	inactive
O=C(Cn1c(=O)oc2ccccc21)N1CCC(n2c(=O)n(CCCN3CCOCC3)c3ccccc32)CC1	101% (active)	11%	5	99% (active)	inactive	inactive	inactive	inactive
COc1ccc(NC(=O)[C@H](Cc2ccccc2)Nc2cc(C)nc(NCCc3ccccn3)n2)cc1	39%	-7%	-3	99% (active)	inactive	inactive	inactive	inactive
O=C(Nc1ccc(C(=O)Nc2ccc(C3=NCCN3)cc2)cc1)Nc1ccc(C2=NCCN2)cc1	95% (active)	-8%	-7	94% (active)	inactive	inactive	inactive	inactive
CC(=O)Nc1ccc(C(=O)Nc2ccc(-c3cccc(-c4nc5ccc(C(F)(F)F)cc5[nH]4)c3)cc2)cn1	98% (active)	29%	-2	102% (active)	inactive	inactive	inactive	inactive
COc1cc2c(cc1S(=O)(=O)c1ccc(OCc3ccc(Cl)cc3)cc1)CCN(Cc1ccc(NC(C)=O)s1)CC2	-3%	3%	-2	89% (active)	inactive	inactive	inactive	inactive
Cc1ccc(Nc2nccc(NCC(O)c3cccc(C(F)(F)F)c3)n2)cc1 (stereo not given)	74% (active)	19%	-6	99% (active)	inactive	inactive	inactive	inactive
O=C(c1cccc(-c2cccc(-c3nc4ccc(F)cc4[nH]3)c2)c1)N1CCCCC1CN1CCC(O)C1 (stereo not given)	100% (active)	36%	-5	90% (active)	inactive	inactive	inactive	inactive
CC(CN1CCN(C)CC1)C(=O)Nc1ccc(-c2ccc(-c3nc4ccccc4[nH]3)s2)cc1 (stereo not given)	79% (active)	5%	4	100% (active)	inactive	inactive	inactive	inactive
